According to PubChem BioAssay AID1159580 (chemical genetic matrix, 2015):
Where “and” joins values, the source holds several entries; their conditions need not be identical. Equal values may be shown once. Hit rate of the full screen: of about 5,500 compounds, about 2,000 (36%) were called active. Not shown: some 18% with an inconclusive outcome. Cut-off read from the data, not from the text of the source: active = normalized growth mostly below about 0.91 (no sharp cut-off); inconclusive = no clear call, values can overlap the other calls; inactive = mostly above about 0.92. The list shows a part of the results.

Experiment: chemical genetic growth profiling, strain panel (AID 1159580);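 note: tested at 20 µM; growth read once vehicle control cultures reached saturation at 30 °C; 1 = growth at the plate median or of vehicle wells; lower values mean less growth of the strain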
Conditions: S. cerevisiae deletion strains, growth OD

Measured: normalized growth

COC1=CC23CCCN2CCc2cc4c(cc2C3C1O)OCO4 (stereo not drawn)
inactive: locus YAL013W, strain DEP1, stronger effect = lower value 1.01 | locus YAL021C, strain ccr4, stronger effect = lower value 1.02 | locus YAL026C, strain drs2, stronger effect = lower value 1.03 | locus YAL030W, strain snc1, stronger effect = lower value 1.02 | locus YBL061C, strain skt5, stronger effect = lower value 1.03 | locus YBR009C, strain hhf1, stronger effect = lower value 1.04 | locus YBR021W, strain FUR4, stronger effect = lower value 1.01 | locus YBR023C, strain chs3, stronger effect = lower value 1.05 | locus YBR171W, strain sec66, stronger effect = lower value 1.06 | locus YBR229C, strain ROT2, stronger effect = lower value 1.01 | locus YBR231C, strain swc5, stronger effect = lower value 1.02 | locus YBR279W, strain paf1, stronger effect = lower value 1.03 | locus YCL011C, strain gbp2, stronger effect = lower value 1.02 | locus YCL016C, strain dcc1, stronger effect = lower value 1.03 | locus YCL029C, strain bik1, stronger effect = lower value 1.01 | locus YCL061C, strain MRC1, stronger effect = lower value 1.03 | locus YCL069W, strain vba3, stronger effect = lower value 1.02 | locus YCR088W, strain abp1, stronger effect = lower value 1.03 | locus YDL005C, strain med2, stronger effect = lower value 1.02 | locus YDL035C, strain GPR1, stronger effect = lower value 0.995 | locus YDL040C, strain nat1, stronger effect = lower value 1.02 | locus YDL074C, strain BRE1, stronger effect = lower value 1.04 | locus YDL101C, strain DUN1, stronger effect = lower value 1 | locus YDL185W, strain tfp1, stronger effect = lower value 1.01 | locus YDL192W, strain arf1, stronger effect = lower value 1 | locus YDR001C, strain nth1, stronger effect = lower value 1.02 | locus YDR069C, strain doa4, stronger effect = lower value 1.04 | locus YDR101C, strain arx1, stronger effect = lower value 1.01 | locus YDR137W, strain rgp1, stronger effect = lower value 1.05 | locus YDR150W, strain NUM1, stronger effect = lower value 1.01 | locus YDR159W, strain sac3, stronger effect = lower value 1.04 | locus YDR162C, strain NBP2, stronger effect = lower value 1.01 | locus YDR195W, strain ref2 1.01 | locus YDR297W, strain sur2, stronger effect = lower value 1.02 | locus YDR318W, strain mcm21, stronger effect = lower value 0.987 | locus YDR334W, strain swr1, stronger effect = lower value 1.03 | locus YDR335W, strain msn5, stronger effect = lower value 1.03 | locus YDR388W, stronger effect = lower value 1.01 | locus YDR392W, strain spt3, stronger effect = lower value 0.971 | locus YDR502C, strain sam2, stronger effect = lower value 0.995 | locus YEL003W, strain gim4, stronger effect = lower value 1.02 | locus YEL037C, strain rad23, stronger effect = lower value 1.02 | locus YEL061C, strain CIN8 (second series), stronger effect = lower value 1.02 | locus YEL061C, strain CIN8, stronger effect = lower value 1.01 | locus YER015W, strain faa2, stronger effect = lower value 1.02 | locus YER016W, strain bim1, stronger effect = lower value 1.02 | locus YER110C, stronger effect = lower value 1.01 | locus YER111C, strain swi4, stronger effect = lower value 1.03 | locus YER155C, strain BEM2 (second series), stronger effect = lower value 1.04 | locus YER155C, strain BEM2, stronger effect = lower value 1 | locus YER167W, strain BCK2, stronger effect = lower value 1 | locus YFR010W, strain ubp6, stronger effect = lower value 1.03 | locus YGL078C, strain dbp3, stronger effect = lower value 0.997 | locus YGL086W, strain mad1, stronger effect = lower value 1.03 | locus YGL167C, strain pmr1, stronger effect = lower value 1.03 | locus YGL173C, strain kem1, stronger effect = lower value 1.04 | locus YGL227W, strain vid30, stronger effect = lower value 1.02 | locus YGL240W, strain doc1, stronger effect = lower value 1.04 | locus YGL248W, strain PDE1, stronger effect = lower value 0.988 | locus YGL253W, strain hxk2, stronger effect = lower value 1.03 | locus YGR078C, strain PAC10, stronger effect = lower value 1 | locus YGR135W, strain pre9, stronger effect = lower value 0.986 | locus YGR229C, strain SMI1, stronger effect = lower value 1 | locus YGR252W, strain gcn5, stronger effect = lower value 0.952 | locus YHR013C, strain ard1, stronger effect = lower value 1.04 | locus YHR027C, strain rpn1, stronger effect = lower value 1.06 | locus YHR030C, strain SLT2, stronger effect = lower value 1.01 and 0.963 | locus YHR079C, strain IRE1 (second series), stronger effect = lower value 1.01 | locus YHR079C, strain IRE1, stronger effect = lower value 0.967 | locus YHR094C, strain hxt1, stronger effect = lower value 1.01 | locus YHR129C, strain ARP1, stronger effect = lower value 1.01 | locus YHR142W, strain chs7, stronger effect = lower value 1.05 | locus YHR200W, strain rpn10, stronger effect = lower value 1.01 | locus YIL066C, strain RNR3, stronger effect = lower value 1.01 | locus YIL073C, strain SPO22, stronger effect = lower value 1.04 | locus YIL125W, strain kgd1, stronger effect = lower value 1.01 | locus YIR030C, strain dcg1, stronger effect = lower value 1.01 | locus YJL092W, strain hpr5, stronger effect = lower value 1.02 | locus YJL095W, strain BCK1 (second series), stronger effect = lower value 1.02 | locus YJL095W, strain BCK1, stronger effect = lower value 0.983 and 0.975 | locus YJL115W, strain asf1, stronger effect = lower value 1.01 | locus YJL129C, strain trk1, stronger effect = lower value 1.03 | locus YJL134W, strain LCB3, stronger effect = lower value 1.01 | locus YJL154C, strain vps35, stronger effect = lower value 1.02 | locus YJL164C, strain tpk1, stronger effect = lower value 1.03 | locus YJL166W, strain qcr8, stronger effect = lower value 1.03 | locus YJL168C, strain set2, stronger effect = lower value 1 | locus YJL187C, strain SWE1 (second series), stronger effect = lower value 1
